# Source: PubChem BioAssay (National Center for Advancing Translational Sciences (NCATS))
# In the library only some 5.5% were active in any assay of this set; here they are far more common.
# FBPA coupling cs: coupling enzyme interference in Giardia aldolase counter-screen | AID 2472 | coupling enzyme system counterscreen, AmpLite Red fluorescence | 290,000 tested, 0.67% active | activity change, negative = inhibition, % at 58.2 µM, hits read low; in the data active = activity change below about -30%
#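 Compounds tested against the coupling enzymes alone at 57.5 uM final; readout was AmpLite Red fluorescence (525/598 nm) after 20 min at RT.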
# ELG1 DNA repair: blocks ELG1-dependent DNA repair in HEK293T cells. Potency, µM (series often up to 46.1 µM), for the others: at the highest dose activity change, negative = inhibition, actives largely listed as inhibitors. HEK293T ELG1-luciferase reporter, luminescence, 16 h; DNA damage induced by 5-fluorouridine. 330,000 tested, 2.3% active; note: potency is the fitted concentration of half-maximal effect; nearly all actives have a fitted effect of over 55% in size
#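 5-Fluorouridine DNA damage + compound/DMSO, 2,000 cells/well, 16 h, 37 °C/5% CO2. ONE-Glo, 30 min RT, luminescence. Readout = decrease in reporter signal.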
# Sfp PPTase inh: Sfp phosphopantetheinyl transferase inhibition | Biochemical Sfp PPTase activity, qHTS | 310,000 tested, 3.5% active | Q9F4F7 | AID 1490 | Potency, µM, for the others: largest response in the series, negative = inhibition, most hits filed as inhibitors;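 note: the enzyme is Sfp with the accession as filed and its product quenches rhodamine fluorescence; potency is the fitted concentration of half-maximal effect; 0% = enzyme reaction without inhibitor and -100% = no enzyme wells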
#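 After 15 min at room temperature with compound, 15 nM Sfp received 5 uM rhodamine-CoA plus 12.5 uM BHQ-2-ybbR (50 mM Hepes pH 7.6, 10 mM MgCl2). Rate came from the fluorescence difference over 30 min, ex 525/em 598 nm.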
# Giardia killer: kills Giardia lamblia; Giardia lamblia trophozoite viability; activity change, % at 7.66 µM, hits read low; 340,000 tested, 0.15% active; AID 540267; in the data active = activity change below about -80%; inconclusive = between about -30% and that limit;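 note: parasites exposed to compound for two days anaerobically before the ATP read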
#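 Giardia lamblia trophozoites (100 cells/well) were incubated with compounds for 48 h at 37 deg C under anaerobic conditions. Viability was read as ATP content by one-step luminescence after 15-30 min at room temperature.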
# Numbers without * were called inactive; ? = inconclusive; / = no result given. Unless noted, calls come from the whole dose curve; as a rule, active = well fitted curve in the direction sought with a large enough effect; inconclusive = small, poorly fitted or top-dose-only effect, or another doubt; inactive = no such curve, though single readings can be large; an effect the other way counts as inactive or inconclusive. Unless noted, % is set by controls: 0 for no effect and ±100 for the full control effect.
SMILES,FBPA coupling cs,ELG1 DNA repair,Sfp PPTase inh,Giardia killer
O=C(c1ccco1)N1CCN(C(=S)Nc2ccccc2C(F)(F)F)CC1,/,20.6µM*,6.7%,7.1
Cc1ccc(/C=c2\s/c(=C(/C#N)C(=O)N3CCCC3)n(Cc3ccco3)c2=O)s1,-2.6,12.6µM*,12.6µM*,-4.2
O=C1NC(=Nc2ccc3ccccc3c2)S/C1=C/c1ccco1,0.3,?,70.8µM*,-26.2
Cc1ccc(Cn2nnc3c(=O)[nH]c(C4CCN(S(=O)(=O)c5ccc(S(=O)(=O)NC6CC6)cc5)CC4)nc32)cc1,2.7,?,9.7%,-10.1
CCOC(=O)N1CCN([N+]([O-])=NOc2cc(O/N=[N+](\[O-])N(C)C)c([N+](=O)[O-])cc2[N+](=O)[O-])CC1,-0.9,/,?,?
N#C/C(=C/c1ccc(N2CCOCC2)o1)C(=O)NC1CCCCC1,-3.9,-4.1%,25.1µM*,6.6
COc1cc(CC(=O)Nc2nccs2)cc(OC)c1OC,0.4,-9.5%,0.9%,-7.0
CCCOC(=O)NC1CCS(=O)(=O)C1 (stereo not given),2.1,9.0%,24.3%,8.6
CCC(=O)Nc1nnc(-c2ccccn2)o1,-0.8,?,50.1µM*,-18.3
O=C(CCCc1nc2ccccc2s1)N1CCN(c2ccccc2)CC1,2.4,-3.1%,44.7µM*,59.0
O=[N+]([O-])c1cc(Cl)c2cccnc2c1O,-7.8,?,4.8%,-10.9
C/C=C1/C(=O)C[C@@H]2[C@H]3CCC4=CC(=O)CC[C@]4(C)[C@@H]3CC[C@]12C,/,/,8.3%,/
COc1cc2c(cc1OC)C(c1ccc(SC)cc1)CC(=O)N2 (stereo not given),1.5,-4.2%,89.1µM*,-7.3
CCn1c(SCC(=O)NCc2ccco2)nnc1-c1cccs1,-11.0,0.1%,14.1µM*,3.6
COC(=O)CN1C(=S)N(c2ccc(Cl)cc2)C(=O)C1CC(=O)Nc1ccc(Cl)cc1 (stereo not given),-0.1,?,79.4µM*,13.3
COC(=O)CCC(C)N1CCC(Oc2ccc(C(=O)NCc3ccccn3)cc2)CC1 (stereo not given),-3.2,15.1%,24.3%,-9.0
Cc1cccc(NC(=O)CN(C)C(=O)/C=C/c2ccccc2)c1C,/,13.3%,/,12.1
CC(NC(=O)Oc1cccc2ccccc12)c1ccccc1 (stereo not given),/,/,/,13.8
O=C(Nc1ccc(F)cc1)Nc1nnc(-c2ccncc2)s1,/,?,-13.7%,18.4
COCC(COS(N)(=O)=O)Cc1ccccc1 (stereo not given),1.3,-8.5%,9.8%,6.8
O=C(N/N=C/c1cccc(Oc2ccccc2)c1)c1ccccc1Br,-32.0*,?,9.8%,-20.2
Nc1ccc2oc(=O)ccc2c1I,2.9,/,5.5%,/
CS(=O)(=O)N1CCC2(CCCN(c3ccccn3)C2)CC1,3.2,/,19.8%,/
O=C(NNc1cc(N2CCOCC2)nc(N2CCOCC2)n1)c1ccc([N+](=O)[O-])cc1,-54.3*,?,-25.6%,-1.9
Cc1ccc(-n2c(SCC(=O)NCc3ccco3)nc3nc4c(cc3c2=O)COC(C)(C)C4)cc1,0.4,?,25.1µM*,-7.5
SMILES,FBPA coupling cs,ELG1 DNA repair,Sfp PPTase inh,Giardia killer
Cc1nc2ccccn2c1C(=O)/C=C/c1ccc(F)cc1,0.2,?,-9.5%,1.9
O=C(Nc1cccnc1)c1cccs1,2.8,?,14.5%,16.7
COc1ccc(N(C)S(=O)(=O)c2cccc(C(=O)Nc3ccc(-n4cnnn4)cc3)c2)cc1,-0.9,18.4µM*,10.4%,2.9
COCC(=O)N1CCC[C@@]2(CCN(c3ccncc3)C2)C1,2.3,/,20.9%,/
C=CCNC(=O)/C(C#N)=C/c1c(N(Cc2ccccc2)Cc2ccccc2)nc2ccccn2c1=O,0.8,13µM*,-8.8%,-15.0
COc1ccc(/C=C2\COc3ccccc3C2=O)c(OC)c1,-3.4,?,-2.4%,13.6
CCOC(=O)c1c(C)[nH]c(C(=O)CN2C(=O)NC(CC)(c3ccccc3)C2=O)c1C (stereo not given),-3.2,16.4µM*,-13.5%,1.5
C=CC[C@@H](CC(=O)N(CCO)Cc1ccccc1)C(=O)N[C@H](COC(=O)[C@@H](CC=C)Cc1ccc(F)cc1)c1ccccc1,/,?,/,2.3
Cc1ccc(S(=O)(=O)N2CCN(C(=O)COC(=O)c3cccc(Cl)c3)CC2)c(C)c1,/,-1.3%,/,-4.7
O=C(Cn1nnc(-c2ccc(F)cc2)n1)Nc1cccc(S(=O)(=O)N2CCCC2)c1,/,?,/,3.8
c1ccc2c(c1)CC/C2=N/Nc1nc2ccccc2[nH]1,-19.8,?,35.5µM*,-18.2
COCCn1c(SCc2cccnc2)nnc1-c1ccco1,-3.0,6.4%,20µM*,10.7
Cc1ccc(NC2=C(Cl)C(=O)OC2NC(=O)c2ccccc2)cc1 (stereo not given),2.6,-11.3%,3.2%,7.2
S=c1[nH]nc2sc3ccccc3n12,/,/,/,14.2
COc1ccc(NC(=O)CSc2ccc(-c3ccco3)nn2)cc1,/,10.5%,31.6µM*,0.8
S=C1NC2=C(CCCC2=C2SCCS2)C(c2ccccc2)N1 (stereo not given),0.0,?,-6.5%,35.6
c1ccc(-c2csc(NNC3=NCCCCC3)n2)cc1,-0.1,?,39.8µM*,20.7
COC(=O)c1c(NC(=O)CN2CCC3(O)CCCCC3C2c2ccc(F)cc2)sc(C)c1C (stereo not given),-0.3,-10.7%,-20.5%,-3.1
COc1ccc(N(CC(=O)NCCC2=CCCCC2)S(=O)(=O)c2ccc(C)cc2)cc1OC,3.7,14.6µM*,-4.5%,-14.7
C=CCSC1=C(C#N)C(c2ccccc2OC)CC(=O)N1 (stereo not given),0.6,0.3%,56.2µM*,25.1
COCCNC(=O)C(=O)Nc1cccc(Br)c1,0.0,?,22.9%,-5.3
Cc1ccc2c(c1)C(O)(c1c(C)[nH]c3ccccc13)C(=O)N2 (stereo not given),-34.6*,/,4.5%,5.2
CCOC(=O)c1sc(NC(=O)c2ccc(S(=O)(=O)N3CCCCC3)cc2)nc1-c1ccccc1,2.0,20.6µM*,-3.8%,5.6
Cc1onc(-c2ccccc2)c1C(=O)N/N=C/c1ccccc1OC(C)C,/,3.2%,19.1%,-24.1
COC(=O)c1ccc(CSc2cc(C)c3ccccc3n2)o1,-6.8,?,25.1µM*,0.9
COc1cc(CNC(C)c2ccccc2)cc(Br)c1OCc1ccccc1 (stereo not given),0.2,?,?,-17.0
CCc1[nH]c(=S)c(C#N)c(-c2ccccc2)c1C(=O)OC,12.1,-6.5%,-10.9%,-4.6
CC(C)C(=O)Nc1cccc(NC(=O)c2cccc([N+](=O)[O-])c2)c1,-1.4,?,20.6%,11.0
Cc1ccc(NNC(=O)c2ccno2)c(C)c1,1.6,13µM*,-9.1%,-5.4
